# In PubChem BioAssay (NCI):
# Compounds without any hit were thinned out: in the full panel of roughly 83,000, 20% have a hit.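 Results are percent growth after 48 hours of single-concentration exposure. 100 means growth as in untreated cells, lower positive values show inhibition; negative values down to -100 show cell death.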 Values without a mark were called inactive. The source made the active and inactive calls.
# Tested on: MDA-MB-435 melanoma
# Assay: NCI-60 one-dose screen, 48 h (100 = growth as untreated, 0 = no growth, -100 = all killed)
# Details: 10 µM unless noted
# Protocol: Growth inhibition of the MDA-MB-435 human Melanoma tumor cell line is measured as a screen for anti-cancer activity. Cells are grown in 96 well plates and exposed to the test compound for 48 hours. Compounds are tested at a single concentration, which is 10^-5 M for most compounds. The reported endpoint is percent growth (GI% or GIPRCNT), where numbers from 0 - 100% represent growth inhibition, and numbers from -100% - 0 represent cell death. For example, a value of 40 represents 60% growth inhibition. A value of 0 means no net growth occurred over the course of the experiment. A value of -40 indicates 40% of cells at the beginning of the experiment died by the end of the experiment. A value of -100 means all cells are dead at the end of the experiment.
# NCI-60 Human Tumor Cell Lines Screen was performed using the standard one-dose NCI protocol, which is described in more detail at https://dtp.cancer.gov/discovery_development/nci-60/default.htm.
# Compounds with GIPRCNT values below 10 were considered active. Activity score was based on GIPRCNT using the following formula: […]
# Score is 0 for GIPRCNT values of 100 or above, 50 for GIPRCNT values of 0, and 100 for GIPRCNT values of -100.
row,SMILES,growth
1,CC1=C(SCC(=O)OCCCCCC(C)C)C(=O)c2ccccc2C1=O,102%
2,C#CCOc1ccc(/C=N/Nc2nc(-c3ccc(OC)cc3)cs2)cc1,79.3%
3,CCOC(=O)c1cccc(NC2=C(Cl)C(=O)C(C)=C(C)C2=O)c1,104%
4,CC[C@]12CC(C(=O)OC)=C3Nc4ccccc4[C@@]34CCN(C14)[C@@H]1c3cc4c(cc3O[C@@H]1[C@H]2O)NC1=C(C(=O)OC)C[C@@]2(CC)C3N(CC[C@@]143)C[C@H]1O[C@H]12 (stereo not given in full),-10.9% (active)
5,COc1cc2c3c(cc4c5c(ccc4c3c1OC)OCO5)N(CCN(C)C)C2=O,-18.5% (active)
6,Fc1ccc(-c2cn3c(-c4c[nH]c5ccc(Br)cc45)csc3n2)cc1,83.1%
7,CCOC(=O)C(=O)Nc1ccc2c(ccn2C(=O)c2cccc(F)c2)c1,100%
8,C#CCN(C)CCCOc1ccc(NC(=O)CCCCCCC(=O)NO)cc1Cl,-0.594% (active)
9,O=C(CCCCCCNC(=O)C(O)(O)C(F)(F)F)Nc1ccc(Cl)cc1,11.6%
10,CN1CCN(Cc2ccc(/C=N/Nc3ccnc4cc(Cl)ccc34)cc2)CC1,93.6%
11,NS(=O)(=O)c1cccc(Nc2nc(SCC(=O)c3ccc(Cl)cc3)nc3c2CCC3)c1,99.2%
12,O=C(NNc1nc2cc(F)cc(F)c2n2cccc12)c1cccnn1,24%
13,COc1ccc(C(=O)c2c(N)c(C#N)cn2-c2ccc(Cl)cc2Cl)cc1,97.4%
14,CC1=C(C)C(=O)C(Nc2ccc(C)cc2)=C(Br)C1=O,103%
15,CC(=O)N(O)CCCCCNC(=O)CCC(=O)N(O)CCCCCNC(=O)CCC(=O)N(O)CCCCCN(CCCCCCCCCC[P+](c1ccccc1)(c1ccccc1)c1ccccc1)CCCCCCCCCC[P+](c1ccccc1)(c1ccccc1)c1ccccc1,4.44% (active)
16,N#Cc1c(-c2ccc(F)cc2)cc(-c2c[nH]c3ccccc23)nc1-c1c[nH]c2ccccc12,107%
17,CCOC(=O)c1ccc(NC2=CC(=O)C(C)=C(C)C2=O)cc1,44.2%
18,CCCNNC(=O)c1ccc(-c2ccc(NC(=O)CCCCCCC(=O)N[C@H](C(=O)N3C[C@H](O)C[C@H]3C(=O)N[C@@H](C)c3ccc(-c4scnc4C)cc3)C(C)(C)C)cc2)cc1,8.72% (active)
19,CC1CC(=O)C2=C(C1)Nc1ccc(Br)cc1CC2c1c[nH]c2ccc(Br)cc12 (stereo not given),-18.5% (active)
20,CN1CCN(Cc2ccc(NC(=O)c3cncc(C#Cc4cnc5ccc(N6CCOCC6)nn45)c3)cc2C(F)(F)F)CC1,-65% (active)

row,SMILES,growth
1,O=C(CCCCCCN1CC(=O)N2[C@@H](c3cccs3)c3[nH]c4ccccc4c3C[C@H]2C1=O)NO,80.8%
2,COc1ccc2c(c1)c(-c1nnc(N)nc1-c1c[nH]c3ccc(F)cc13)cn2C,3.37% (active)
3,CN1c2ccccc2Sc2cc(/C=N/Nc3ccnc4cc(Cl)ccc34)ccc21,62.9%
4,CC1(C)C=Cc2cc(/C(N)=N/C(N)=N/c3nc4ccccc4s3)ccc2O1,99.3%
5,Cc1csc(/N=C(N)/N=C(\N)c2cccc(Br)c2)n1,46.2%
6,C#CCn1cc(/C=N/Nc2nc(-c3ccc(Br)cc3)cs2)c2ccccc21,106%
7,CC(=O)/C(N=Nc1ccc2oc(=O)ccc2c1)=C(\C)O,33.2%
8,N#Cc1c(-c2cccs2)cc(-c2cnccn2)nc1SCC(=O)N/N=C/c1ccncc1,104%
9,Cc1ccc([C@H]2c3[nH]c4ccccc4c3C[C@H]3C(=O)N(CCCCCCC(=O)NO)CC(=O)N23)s1,45.2%
10,C#Cc1nc(C(=O)NCCCCCCC(=O)NO)cs1,-34.9% (active)
11,N#CC1=C2NCCCNc3oc(nc3C#N)Cc3ccccc3CC(=N1)O2,95.1%
12,Cn1cc(-c2nnc(N)nc2-c2c[nH]c3ccc(F)cc23)c2cc(Br)ccc21,3.84% (active)
13,Cc1ccc(NC2=C(Cl)C(=O)c3nc(C)ccc3C2=O)c(C)c1,-90% (active)
14,O=S(=O)(NCCCNc1nccc(-c2[nH]c(-c3ccccc3)nc2-c2ccc(F)c(O)c2)n1)c1cccc(F)c1,38%
15,Cc1ccc(C(=O)CSc2nc3ccccc3c(=O)n2C)cc1,100%
16,O=C(COc1ccc(/C=C2\C(=O)Nc3ccc(Cl)cc32)cc1)Nc1ccc(Cl)cc1,55.6%
17,C/C(=N\NC(=O)Nc1ccccc1)c1nnn(-c2ccc([N+](=O)[O-])cc2)c1C,104%
18,CS(=O)(=O)c1ccc(/C(=N/N=C(N)N)c2ccc(Cl)cc2)cc1,8.68% (active)
19,CC(=O)c1cc(C(=O)N2c3ccccc3Sc3ccccc32)n2c1ccc1ccccc12,3.08% (active)
20,Cc1ccc2c(n1)C(=O)C(Cl)=C(Nc1cccc(C(F)(F)F)c1)C2=O,71.3%
